MenB inh = blocks the Mycobacterium tuberculosis MenB enzyme; P9WNP5; MenB enzyme assay, absorbance read-out; inhibition, % (test concentration not listed); 0.43% of 100,000 active; in the data active means inhibition above about 21%, passing the limit was not always enough
Mtb MbtI inh = MbtI salicylate synthase inhibition; P9WFX0; purified MbtI enzyme, fluorescence intensity read-out; inhibition, % (concentration not given with the values); 0.89% of 100,000 active; AID 493033; in the data active means inhibition mostly above about 56%, no sharp cut-off; inactive means mostly below about 77%
Polio RdRp inh = poliovirus RNA polymerase inhibition. AID 588519. % elongation, % (compound at 16.7 µg/mL). 0.66% of 150,000 active. poliovirus polymerase elongation, fluorescence polarization; active compounds read low. P03300; in the data active means % elongation below about 90%
Target sequence (P03300 1749-2209 limits assumed): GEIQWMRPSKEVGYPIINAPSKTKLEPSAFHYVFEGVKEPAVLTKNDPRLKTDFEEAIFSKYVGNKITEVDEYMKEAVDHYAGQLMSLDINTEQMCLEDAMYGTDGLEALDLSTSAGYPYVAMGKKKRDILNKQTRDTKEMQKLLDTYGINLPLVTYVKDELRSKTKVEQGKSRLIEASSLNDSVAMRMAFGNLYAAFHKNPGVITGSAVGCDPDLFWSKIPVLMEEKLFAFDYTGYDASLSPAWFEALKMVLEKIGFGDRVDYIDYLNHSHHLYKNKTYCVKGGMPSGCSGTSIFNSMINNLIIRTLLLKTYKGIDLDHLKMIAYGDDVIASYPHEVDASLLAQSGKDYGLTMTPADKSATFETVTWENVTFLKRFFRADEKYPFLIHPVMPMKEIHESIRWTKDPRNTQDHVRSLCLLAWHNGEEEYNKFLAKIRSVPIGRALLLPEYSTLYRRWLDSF
Starred values were filed as active, the others as inactive. Compounds with a hit are over-represented: about 1.4% of the library has one in this group of screens.

`O=C(O)CSCc1cccs1` gave MenB inh -14.6 and Mtb MbtI inh -8.0.
For CC(=O)Oc1c(Cc2ccccc2)c(=O)oc2ccccc12 the results were MenB inh -11.0, Mtb MbtI inh -23.0 and Polio RdRp inh 101.0.
CCn1cc(C(=O)N2CCN(c3ccc(F)cc3)CC2)c(=O)c2cc(S(=O)(=O)N(C)C3CCCCC3)ccc21 was read as Polio RdRp inh 107.0.
O=C(/C=C/Sc1ccc(Cl)cc1)c1ccccc1 was read as MenB inh -8.3, Mtb MbtI inh -10.4 and Polio RdRp inh 101.0.
Screening COC(=O)c1c(-c2cccs2)csc1NC(=O)CN1CCOCC1 returned MenB inh -19.4, Mtb MbtI inh -21.9 and Polio RdRp inh 99.0.
Screening COc1ccccc1Cn1c(=O)c2cccnc2n(CC(=O)NCc2ccc(C)cc2)c1=O returned MenB inh 4.4, Mtb MbtI inh -11.4 and Polio RdRp inh 100.0.
Screening CCC(C)NS(=O)(=O)c1ccc(S(=O)(=O)N(Cc2ccc(C)o2)C2CCCC2)cc1 (centres undefined) returned MenB inh 32.5*, Mtb MbtI inh -2.4 and Polio RdRp inh 102.0.
`CC(=O)/C=C(\C)Nc1ccccc1S` gave MenB inh 28.0*, Mtb MbtI inh 0.8 and Polio RdRp inh 101.0.
Cc1ccc2oc(=O)c(/C=C(\O)CC(C)C)nc2c1 was read as MenB inh 69.2*, Mtb MbtI inh -0.6 and Polio RdRp inh 102.0.
For O=C(O)/C=C/C(=O)N1CCN(S(=O)(=O)c2ccccc2)CC1 the results were MenB inh -18.6, Mtb MbtI inh -8.5 and Polio RdRp inh 104.0.
CC(C)NS(=O)(=O)c1ccc(OCC(=O)NCc2ccco2)cc1 was read as Mtb MbtI inh -11.8.
`Cc1cccc(-c2nnc(-c3ccccc3)o2)c1` gave MenB inh -28.8, Mtb MbtI inh -109.0 and Polio RdRp inh 103.0.
For Clc1cc2c(c(CSc3nnc(-c4ccco4)n3-c3ccccc3)c1)OCOC2 the results were MenB inh -12.2, Mtb MbtI inh 16.0 and Polio RdRp inh 103.0.
Screening NNC(=O)c1cccc(S(=O)(=O)Nc2ccccc2Cl)c1 returned MenB inh -13.2, Mtb MbtI inh -7.0 and Polio RdRp inh 102.0.
For COC(=O)C1=NNC2(c3ccc(C)cc3)C(=O)N(c3ccc(C)cc3)C(=O)C12 (centres undefined) the results were MenB inh 35.8*, Mtb MbtI inh -12.4 and Polio RdRp inh 102.0.
Screening COc1ccccc1C(=O)NCC(=O)O returned MenB inh 34.7*, Mtb MbtI inh -0.4 and Polio RdRp inh 100.0.
Screening CCOc1ccc(C(=O)c2ccccc2C(=O)O)cc1OCC returned MenB inh 6.4, Mtb MbtI inh 8.9 and Polio RdRp inh 47.0*.
`CC1=NN(c2ccccc2)C(=O)C1=C1SCCS1` gave MenB inh 9.1, Mtb MbtI inh 10.6 and Polio RdRp inh 102.0.
`CCc1ccc2occ(CC(=O)Nc3ccc(C(=O)OC)cc3)c2c1` gave MenB inh -46.5, Mtb MbtI inh 4.9 and Polio RdRp inh 101.0.
NC(=S)N/N=C/c1nc2ccccc2n1Cc1ccccc1 was read as MenB inh -30.9, Mtb MbtI inh 3.6 and Polio RdRp inh 97.0.
`CC(=O)NCCCc1[nH]n(-c2ccccc2)c(=O)c1NC(=O)c1ccccc1` gave MenB inh 9.7, Mtb MbtI inh 20.9 and Polio RdRp inh 87.0*.
`N#Cc1cc(-c2nc(-c3ccccc3)cs2)c(N)nc1SCC(=O)c1ccc[nH]1` gave MenB inh -60.8, Mtb MbtI inh -8.0 and Polio RdRp inh 106.0.
O=C1C2CCCC2=NN1c1ccccc1 (centres undefined) was read as MenB inh -12.5, Mtb MbtI inh 58.8* and Polio RdRp inh 106.0.
For CCc1ccc(-n2c(=S)sc3c(=O)n(-c4ccccc4)c(SCC#N)nc32)cc1 the results were MenB inh -37.6, Mtb MbtI inh -0.3 and Polio RdRp inh 104.0.
O=C1NC(=O)C(=Cc2ccc(Br)cc2)C(=O)N1 was read as MenB inh -38.6 and Polio RdRp inh 100.0.
Screening N#C/C(=C(/O)CSc1nc2ccccc2o1)c1nc2ccccc2[nH]1 returned MenB inh -2.4, Mtb MbtI inh -3.0 and Polio RdRp inh 111.0.
For O=C1CC(NC(=O)c2ccc(Cl)cc2)C(=O)N1 (centres undefined) the results were Mtb MbtI inh 78.8* and Polio RdRp inh 102.0.
`Cc1ccc(/C=C/C(=O)Nc2sc3c(c2C#N)CCCC3)cc1` gave MenB inh -4.1 and Polio RdRp inh 100.0.
`Cc1onc(-c2ccccc2)c1C(=O)OCC(=O)N1CCCc2ccccc21` gave MenB inh -6.5, Mtb MbtI inh -1.5 and Polio RdRp inh 103.0.
`CCc1nn(CC(=O)NCCN2CCN(c3cccc(C)c3C)CC2)c(=O)c2cc3sccc3n12` gave MenB inh 4.6, Mtb MbtI inh -1.8 and Polio RdRp inh 101.0.
Screening CCc1cccc(NC(=O)Nc2cn(C)c(=O)c3ccccc23)c1 returned Polio RdRp inh 79.0*.
For N#C/C(=C(/O)CSc1n[nH]c(=O)[nH]c1=O)c1nc2ccccc2[nH]1 the results were MenB inh 1.3, Mtb MbtI inh 77.3* and Polio RdRp inh 105.0.
For CC(C)Sc1n[nH]c(=S)n1C the results were MenB inh -18.7, Mtb MbtI inh 42.0 and Polio RdRp inh 109.0.
Screening N=C(N)SCCS(=O)(=O)c1ccccc1 returned MenB inh 20.9, Mtb MbtI inh 15.1 and Polio RdRp inh 102.0.
Screening Cc1nn(CCC#N)c2c1P(=S)(N1CCCCC1)OC(c1ccccc1)=N2 (centres undefined) returned MenB inh -57.1, Mtb MbtI inh 51.3 and Polio RdRp inh 90.0*.
For COc1ccc(C(=S)N2CCC(C)CC2)cc1 the results were MenB inh -52.7, Mtb MbtI inh 72.1* and Polio RdRp inh 98.0.
Screening N#CC1(NC(=O)CN2CCN(c3ccc(C(F)(F)F)cn3)CC2)CCCC1 returned MenB inh -11.9, Mtb MbtI inh 1.0 and Polio RdRp inh 105.0.
For COc1cc(C2Nc3c(C)cc(C)cc3-c3cc(C)nn32)cc(OC)c1O (centres undefined) the results were Polio RdRp inh 101.0.
For O=c1ccc2cc3c([nH]c4ccc(Br)cc43)oc-2c1O the results were MenB inh -119.3, Mtb MbtI inh 96.8* and Polio RdRp inh 86.0.
Screening CCc1nnc(Cn2nnc3c(=O)[nH]c(C(=O)Nc4ccc(C)cc4)nc32)s1 returned MenB inh -89.1, Mtb MbtI inh 16.5 and Polio RdRp inh 86.0*.
For Cc1cc(C)nc(S/C=C/C(=O)c2ccc(Cl)cc2)n1 the results were MenB inh -5.4, Mtb MbtI inh -8.3 and Polio RdRp inh 108.0.
CCS(=O)(=O)N1Cc2ccccc2CC1C(=O)OCC(=O)Nc1ccc(C(F)(F)F)cc1 (centres undefined) was read as MenB inh 9.1, Mtb MbtI inh -15.7 and Polio RdRp inh 98.0.
Screening CCc1c(C)sc(NC(=O)c2cc(-c3cccc(Cl)c3)on2)c1C#N returned Polio RdRp inh 89.0.
For CC1NC(=O)NC2NC(=O)NC(C)C12 (centres undefined) the results were MenB inh -49.1, Mtb MbtI inh -10.2 and Polio RdRp inh 105.0.
Screening CCOc1ccc(S)cc1 returned MenB inh 6.3, Mtb MbtI inh 33.7 and Polio RdRp inh 103.0.

Source: PubChem (ICCB-Longwood Screening Facility, Harvard Medical School)
